Hits are enriched below; roughly 3.5% of the tested compounds scored in any of these assays.
MITF primary: inhibitors of human MITF | O75030 | AlphaScreen MITF homodimerization, bead proximity signal | inhibition, % at 2.6 µM | actives 0.91% (n = 650,000) | AID 1259374; in the data active means inhibition above about 50%
Target sequence (O75030 whole entry, looked up): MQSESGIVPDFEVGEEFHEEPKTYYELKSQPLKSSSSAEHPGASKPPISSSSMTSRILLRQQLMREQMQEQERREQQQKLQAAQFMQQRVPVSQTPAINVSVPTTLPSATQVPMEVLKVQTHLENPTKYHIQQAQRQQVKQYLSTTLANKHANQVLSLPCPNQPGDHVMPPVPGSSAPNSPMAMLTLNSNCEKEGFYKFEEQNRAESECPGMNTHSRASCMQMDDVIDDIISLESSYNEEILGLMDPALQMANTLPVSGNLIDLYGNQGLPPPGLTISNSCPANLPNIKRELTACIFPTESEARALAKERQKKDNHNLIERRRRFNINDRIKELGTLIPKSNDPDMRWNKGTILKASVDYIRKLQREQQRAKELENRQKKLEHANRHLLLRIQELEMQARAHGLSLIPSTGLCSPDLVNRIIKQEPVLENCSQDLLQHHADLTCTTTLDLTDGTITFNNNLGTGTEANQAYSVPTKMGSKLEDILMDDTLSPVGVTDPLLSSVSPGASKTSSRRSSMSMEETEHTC
TEAD-YAP block: TEAD-YAP interaction inhibition; inhibition, % at 9.12 µM; actives 1.4% (n = 640,000); HEK-TIYL cells, TEAD-Gal4/YAP UAS-luciferase luminescence; in the data active means inhibition above about 32%
FBW7 activator: human FBW7 E3 ligase activation, primary screen | Q969H0 | AlphaScreen FBW7–phospho-cyclin E peptide binding, activator screen | normalized activity (activation), % at 26.1 µM | actives 0.13% (n = 650,000) | AID 1259310; in the data active means normalized activity above about 1.9%;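 further: purified mutant Fbw7 with reduced substrate affinity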
GPR151 ag: activators of human GPR151; Q8TDV0; PathHunter beta-arrestin GPR151 cells, luminescence; activation, % at 11.2 µM; actives 1% (n = 650,000); in the data active means activation above about 4.9%
Of the large screens only hits and unclear results are named; the others gave an inactive call.

COc1cccc(N/C(N)=N/c2nc(C)cc(C)n2)c1	TEAD-YAP block 53
COc1cc([N+](=O)[O-])cc2c1NC(c1ccc(C(=O)O)cc1)C1CC=CC21 (stereo unspecified)	MITF primary 75.2
Cc1nc2ncccn2c1-c1csc(Nc2ccccc2)n1	none
Cc1c(Br)c(C(F)(F)F)nn1CC(=O)NCc1ccc(F)cc1C(F)(F)F	TEAD-YAP block 36
COc1cc(Nc2nc(-c3ccccc3)nc3c2ncn3C2CCCCC2)cc(OC)c1OC	none
COc1ccc2cc3cc(C(=O)NCCCN4CCCCCC4)oc3nc2c1	none
COc1ccc(/C=C2\c3ccc(C)cc3-c3nc4ccccc4cc32)cc1	none
Cc1ccc(C(=O)N/N=C/c2ccc(O)c(O)c2O)c(C)c1	MITF primary 57
Oc1ccc(CN2CCN(C/C=C/c3ccccc3)CC2)cc1	none
CCc1c(C)sc(NC(=O)C(C)(C)C)c1C(=O)OC	none
N#Cc1sc2nccc(Nc3ccccc3)c2c1N	TEAD-YAP block 34
Nc1ccc(NC(=O)CN2CCCCC2)cc1	FBW7 activator 2.0
FC(F)(F)c1ccc(Cn2cnc3c(NC4CC4)nc(Nc4ccccc4)nc32)cc1	TEAD-YAP block 35
Cc1onc(-c2ccccc2Cl)c1C(=O)Nc1ccccc1C(=O)Nc1ccccc1	TEAD-YAP block 33
COc1ccccc1-c1c(C)nn2c(NCc3ccccc3)cc(C)nc12	none
COc1cc(/C=C2\SC(N3CCCC(C)C3)=NC2=O)ccc1O (stereo unspecified)	TEAD-YAP block 56
Brc1ccc(-c2c[n+]3c(n2Cc2ccccc2)SCCC3)cc1	none
Cc1ccccc1NC(=S)NC(=O)CC(C)C	none
CCOc1ccc(S(=O)(=O)Nc2ccccc2OC)cc1	TEAD-YAP block 42
COc1cc(CNc2ncn[nH]2)cc(Cl)c1OC	none
O=C(CN1CCOCC1)Nc1ccc(OCc2ccccc2)cc1	TEAD-YAP block 33
COc1ccc(C(=O)/C=C\Nc2cccc(C(=O)O)c2)cc1	TEAD-YAP block 40.7
CC1=CC2=NC(=O)/C(=C\c3cc(C)n(-c4cc(C)cc(C)c4)c3C)C(=N)N2O1	TEAD-YAP block 55.0
CCOc1ccccc1OCC(=O)Oc1ccccc1OCC	none
Cc1cc2nc(N3CCCN(Cc4c(C)nc5sccn45)CC3)nc(C)c2cc1C	TEAD-YAP block 32
Cc1nccn1-c1cc(NCCNC(=O)Nc2ccc(F)c(Cl)c2)ncn1	TEAD-YAP block 78
Clc1ccc(-n2ncc3c(N4CCCC4)ncnc32)cc1	TEAD-YAP block 35.2
CC(C)n1c(/C=N/Nc2nc3ccccc3[nH]2)nc2ccccc21	TEAD-YAP block 37
CNC(=O)/C(=C/c1ccco1)NC(=O)c1ccc(C)cc1	none
O=C(CSc1nc2[nH]ncc2c(=O)n1-c1ccc(Cl)cc1)NCc1cccs1	none
NCCn1nnn(-c2ccccc2)c1=O	none
CS(=O)(=O)Nc1cccc(-c2ccnc(Nc3ccc(CC(N)=O)cc3)n2)c1	TEAD-YAP block 37.1
COC(=O)Cc1c(C)nc2nc(NCc3ccccc3C)[nH]n2c1=O	none
O=C(NCC1CCCO1)c1ccc2c(=O)n(Cc3ccco3)c(SCC(=O)N3CCN(c4ccccc4)CC3)nc2c1 (stereo unspecified)	TEAD-YAP block 35
O=C(Nc1cnn(-c2ccc(C(=O)NC3CCc4ccccc43)cc2)c1)c1ccoc1 (stereo unspecified)	TEAD-YAP block 56
c1ccc(Oc2cc(NCCc3ccccn3)ncn2)cc1	none
COc1cccc(CSc2nc3ccncc3[nH]2)c1	TEAD-YAP block 69
Cc1ccc(Cl)cc1NC(=O)CCN1C(=S)NC(C)(C)CC1C (stereo unspecified)	none
O=[N+]([O-])c1cc(S(=O)(=O)N/N=C/c2ccc(O)c(O)c2O)ccc1Cl	MITF primary 55
CCOC(=O)Nc1ccc(Cc2ccc(NC(=O)OCC)cc2)cc1	TEAD-YAP block 33
CCOC(=O)/C(=C/c1ccc(Br)cc1)c1nnc(N)s1	TEAD-YAP block 40
O=C(CSc1cccc2cccnc12)N/N=C/c1c(O)ccc2ccccc12	TEAD-YAP block 34.3
Cc1ncc(CO)c2cc(C(=O)NCc3cccc(Cl)c3)c(=N)oc12	none
FC(F)(F)c1cnc2nc3c(cc2c1)CN(CCc1ccccn1)CC3	none

Bioassay records: PubChem BioAssay, The Scripps Research Institute Molecular Screening Center
